{"source": "ChEMBL document CHEMBL3988442", "about": "“University of Dundee, Small-Polar-MMV Screening Library” (2021)", "data": [{"molecular_target": "AMP-activated protein kinase, AMPK (Homo sapiens) (UniProt P54646+O43741+P54619+Q9UGJ0+Q9Y478+Q13131+Q9UGI9)", "assay": "AMP-dependent Kinase enzyme assay. An in vitro enzyme assay that detects ADP turnover that is directly proportional to AMPK activity. This uses naive AMPK that is activated during the assay with MK-8722", "assay_type": "functional", "set-up": "scale not given: direction of the effect not stated beside the values", "conditions": "30 µM", "units": {"Percent Effect": "%"}, "values": [{"smiles": "CCOC(=O)CC1CCCCN1C(=O)c1cccc2ccnn12", "note": "(centres undefined)", "Percent Effect": -6.64}, {"smiles": "COc1ccc(C(=O)NC2CCN(c3ncccn3)CC2)cc1F", "Percent Effect": -7.58}, {"smiles": "CCN(C)C[C@@H]1CN(C(=O)c2cc(-c3ccc(F)cc3)n[nH]2)C[C@@H]1CO", "Percent Effect": 9.6}, {"smiles": "CC(=O)NCCNC(=O)c1cc(COc2ccccc2)[nH]n1", "Percent Effect": 14.5}, {"smiles": "CC(C)CN1C[C@@H](C(=O)O)C[C@@H](C(=O)NCc2ccncc2)C1", "Percent Effect": -2.13}, {"smiles": "COCCC(=O)N1CCCC(CCC(=O)NCc2cccc(OC)c2)C1", "note": "(centres undefined)", "Percent Effect": 14.2}, {"smiles": "NC(=O)CN1C[C@@H](c2ccccc2F)[C@@]2(CCCCC(=O)N2)C1", "Percent Effect": 15.1}, {"smiles": "O=C(COCC1CCCO1)N(Cc1cccnc1)c1ccc(F)cc1", "note": "(centres undefined)", "Percent Effect": -8.95}, {"smiles": "O=C(NCC(O)c1ccc(F)cc1)C1CCN(C2CCCCC2)CC1", "note": "(centres undefined)", "Percent Effect": -8.77}, {"smiles": "Cc1ccc(Cl)c(C)c1NC(=O)N1CCCN(Cc2ccccn2)CC1", "Percent Effect": 2.6}, {"smiles": "CC(C(=O)N1CCC(c2[nH]ncc2-c2ccccc2)CC1)n1cncn1", "note": "(centres undefined)", "Percent Effect": -1.59}, {"smiles": "Fc1ccc(OCCCNC2=NCCCN2)cc1", "Percent Effect": 0.73}, {"smiles": "CN(C)CC(=O)NC1CC(C)(C)Cc2nc(C(C)(C)C)ncc21", "note": "(centres undefined)", "Percent Effect": -0.385}, {"smiles": "CC(C)(C)c1ncc2c(n1)CN(c1cc(NCCO)nc(N)n1)C2", "Percent Effect": -194}, {"smiles": "CC(C)(C)c1nc(CC(=O)Nc2cnccc2O)cs1", "Percent Effect": -0.224}, {"smiles": "CN(Cc1cnccn1)c1cncc(Br)c1", "Percent Effect": 3.25}, {"smiles": "Cc1ccc(OCCN(C)C2CCOC2=O)cc1", "note": "(centres undefined)", "Percent Effect": 0.0432}, {"smiles": "O=C(O)c1cn(CC2CCCN(c3ccc4ccccc4n3)C2)nn1", "note": "(centres undefined)", "Percent Effect": -0.883}, {"smiles": "CC(C)(C)SCCN1CC(=O)N2CC[C@@H](O)C[C@H]2C1=O", "Percent Effect": 3.02}, {"smiles": "CCCn1cc(NC(=O)Nc2ccc(F)c(C(=O)NC)c2)cn1", "Percent Effect": 8.23}, {"smiles": "Cn1ccnc1CNC(=O)c1cncc(C2CCNCC2)n1", "Percent Effect": 1.13}, {"smiles": "COc1c(C2CCCN2CC(=O)N(C)c2nccs2)c(C)nn1C", "note": "(centres undefined)", "Percent Effect": 5.92}, {"smiles": "O=C1CN([C@@H]2CC[C@@H](NS(=O)(=O)c3ccccc3)[C@H]2O)CCN1", "Percent Effect": 11.7}, {"smiles": "CCOc1ccc(NC(=O)NCCCN(C)S(C)(=O)=O)cc1C", "Percent Effect": -4.23}, {"smiles": "CC(C)[C@H]1CN(Cc2ccccn2)C[C@@H]1NC(=O)CCS(C)(=O)=O", "Percent Effect": 9.37}, {"smiles": "CC(=O)N1CCCC(C(=O)NCCc2ccc(F)c(Br)c2)C1", "note": "(centres undefined)", "Percent Effect": 9.28}, {"smiles": "O=C(CNc1ccc(OC2CCOC2)cc1)NCc1ccco1", "note": "(centres undefined)", "Percent Effect": 7.98}, {"smiles": "C[C@@H]1CN(Cc2cc3ccccc3n2C)CC[C@@]1(O)C1CC1", "Percent Effect": 14.8}, {"smiles": "CC(=O)N1CC(c2ccnc(Nc3nccs3)n2)C1", "Percent Effect": 1.83}, {"smiles": "COC(=O)c1ccc(Cn2cnc(C#N)n2)cc1", "Percent Effect": 1.34}, {"smiles": "Cc1nc(CN2CCCC2Cn2cccn2)nc2ccccc12", "note": "(centres undefined)", "Percent Effect": -8.75}, {"smiles": "Cc1ncc(C(=O)N2CCOC(C(=O)N3CCCCC3)C2)c(C)n1", "note": "(centres undefined)", "Percent Effect": -4.59}, {"smiles": "CS(=O)(=O)N1CCC(CNc2c(Cl)cccc2C#N)CC1", "Percent Effect": 7.5}, {"smiles": "N[C@H]1CN(C(=O)c2ccc3[nH]c(CO)nc3c2)C[C@@H]1c1ccccc1", "Percent Effect": 3.57}, {"smiles": "COC1CCN(S(=O)(=O)N2CC[C@@](O)(C3CCC3)[C@H](C)C2)CC1", "Percent Effect": -3.56}, {"smiles": "NC(=O)NC(CC(=O)N1CCc2sccc2C1)c1cccc(Br)c1", "note": "(centres undefined)", "Percent Effect": 13.9}, {"smiles": "CCc1ncc2c(n1)CN(c1cc(N3CCN(C)CC3)nc(N)n1)C2", "Percent Effect": -137}, {"smiles": "Oc1cc(C2CCCCN2Cc2cccs2)nc(-c2ccccn2)n1", "note": "(centres undefined)", "Percent Effect": 23.4}, {"smiles": "CC(C)c1ccccc1OCCNC(=O)N1CCC(CC(N)=O)CC1", "Percent Effect": -3.47}]}]}
